± gives the standard deviation of the averaged measurements.
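Note: viability of the cells left after supernatant collection, read with Deep Blue dye added for 4 h, as absorbance at 570 nm minus 600 nm.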

The subject of the experiment is MDA-MB-231. Put plainly: cell viability relative to vehicle unstimulated control (fraction); higher = more viable cells. Conditions: pre-treatment time: 18 h then 24 h IFNg/TNF.
Consider `CC(=O)OC(CC(C)C1=C2C[C@H](O)C3[C@@]4(C)CCC(=O)C(C)(C)C4CC[C@]3(C)[C@@]2(C)CC1)C1OC1(C)C` (stereo partly drawn) [Alisol B 23-acetate] (compound dose: 10 uM), for which the cell viability came to 1.05 ± 0.034. Consider `CC(C)=CCC[C@@](C)(O)[C@H]1CC[C@]2(C)[C@@H]1[C@H](O)C[C@@H]1[C@@]3(C)CC[C@H](O)C(C)(C)[C@@H]3CC[C@]12C` [(20R)-Protopanaxadiol] (compound dose: 10 uM), for which the cell viability worked out at 0.9532 ± 0.0069. Regarding `COc1ccc2cc1Oc1ccc(cc1)C[C@H]1c3cc(c(OC)cc3CCN1C)Oc1c(OC)c(OC)cc3c1[C@H](C2)N(C)CC3` [Tetrandrine] (compound dose: 10 uM), the cell viability came out at 1.047 ± 0.0084. Turning to `CC1(C)CC[C@]2(C(=O)O)[C@H](O)C[C@]3(C)C(=CC[C@@H]4[C@@]5(C)CC[C@H](O)C(C)(C)[C@@H]5CC[C@]43C)[C@H]2C1` [Echinocystic acid] (compound dose: 10 uM), the cell viability was determined as 1.03 ± 0.014. With `COC(=O)C1=CO[C@@H](O[C@@H]2O[C@H](CO)[C@@H](O)[C@H](O)[C@H]2O)[C@@H]2[C@@]3(C)O[C@H]3[C@@H](O)[C@]12O` [Sesamoside] (compound dose: 10 uM), the cell viability was found to be 0.9746 ± 0.0057. To `CC1C(=O)OC2C(O)C34C5CC(C(C)(C)C)C36C(OC(=O)C6O)OC4(C(=O)O5)C12O` (stereo not drawn) [Ginkgolide B] (compound dose: 10 uM) belongs 0.9 ± 0.12; to `CC12CCC(CC1=O)C2(C)C` (stereo not drawn) [Camphor] (compound dose: 10 uM), 0.977 ± 0.016. In the case of `C=CC(=C)CCC=C(C)C` [Myrcene] (compound dose: 10 uM), the cell viability is 1.02 ± 0.055.

The record behind these values is the supplement of paper PMC13094657.
